{"source": "paper PMC12136788", "binders": {"B1": {"name": "chr2:179515052:179515053:+_ENSMUSG00000000305_ENSMUST00000000314|mus_hu|mus_mus_mus_hu_False|28_58 (ssRNA)", "RNA": "GGGAGUUCUACAGUCCGACGAUCGCUGUCCCAUGCAGUCACCGUGAACGCCACCUGCUCGGAGGGGACCUGCAGCUCCCUAGUGGCGAAGACUGUCCCAUCUGCCCCGACUUUGAAGUCCAUGCUGUUGGUCUCAUAUUGUGUCAACAGAGGAUUGAGCAUCA"}, "B2": {"name": "chr7:135612270:135612271:-_ENSG00000105887_ENST00000393085|hu_mus|hu_hu_hu_mus_False|8_8 (ssRNA)", "RNA": "GGGAGUUCUACAGUCCGACGAUCGUUUUUUUCUGAGAUGUUAAAUAGUACUUCAGUGGAAAACAAAACUUAACCUUUUAUUAAUGCGUGUUGUACCAAAAGCAGACAUUUUAGCUUCAUUUAUUCACUCAAAAUAUCAUUAAGCAACAGAGGAUUGAGCAUCA"}, "B3": {"name": "chr18:56819859:56819860:+_ENSG00000166562_ENST00000588875|hu_mus|hu_hu_hu_mus_True|88_88 (ssRNA)", "RNA": "GGGAGUUCUACAGUCCGACGAUCAACCUUGAUUACUCUGUGAACUAUUGGAAUGUCUCUUCCUUCAACCUUAAAAACAACUAUUUCACCAGCUCUGAUGGGGUCCUCCCGGAAAUUCGUGAGGAACAGCAGAUCUCCUCUGUGCAACAGAGGAUUGAGCAUCA"}, "B4": {"name": "chr5:145543945:145543946:-_ENSG00000133706_ENST00000545646|hu_hu|hu_hu_hu_mus_True|38_58 (ssRNA)", "RNA": "GGGAGUUCUACAGUCCGACGAUCCUGAACGGCCAGUGGUGGGAAAUAAUCAAGCCAGUGCUCUGCUUCAGAAAACUUUACUAUCUCGUCAUCAGAGAGGCCAAGGGAUUUCAUAAUGUCCCACUGGUACUUAGAAGAUCCUGCCAACAGAGGAUUGAGCAUCA"}, "B5": {"name": "chr12:73313434:73313435:-_ENSMUSG00000021087_ENSMUST00000021497|mus_mus|motif|central (ssRNA)", "RNA": "GGGAGUUCUACAGUCCGACGAUCCAUAUAUCCUAAGAGUACAGGAAGAGCCUCAAAACACCUGUCUCAAAGUUUGCCUCGGAGAUUAUGGUACCAGGAAAGGGAAACAAUCAAUUUGCAGUAACGAGGAAGGAGAGAGCUGUUCAACAGAGGAUUGAGCAUCA"}, "B6": {"name": "87970796_87970916_7552_CDS_ENSG00000188994_ENST00000369577|human|control|control (ssRNA)", "RNA": "GGGAGUUCUACAGUCCGACGAUCUUCUGACUGGCAGAGGUUAUCUUCCUGAAAAUCAUUACUUACAUUUGAAGAAGUAUUAGCUUGGGUCUCUACACUUGUGCUAUCUUCAUUUAUUAAUUUUGUAAUAAACAAUUCUGUUAGCAACAGAGGAUUGAGCAUCA"}, "B7": {"name": "chr15:93570553:93570554:+_ENSG00000173575_ENST00000394196|hu_hu|motif|central (ssRNA)", "RNA": "GGGAGUUCUACAGUCCGACGAUCUCUAAGGCCAUAGUGUAUCAUGUCAACCCUUGUUCACGUGCAGGUUUUAGGUGAUGCGGACUCCCUCUUUCUCAACCUGUUAUUUCUACCAACAAUGAAAUCUUUCAAAGCCAGACUCCACAACAGAGGAUUGAGCAUCA"}, "B8": {"name": "135292008_135298915_3170_CDS_ENSG00000155561_ENST00000285968|human|control|control (ssRNA)", "RNA": "GGGAGUUCUACAGUCCGACGAUCAUAUAUGACCUGGUAACAUAGCUCAGCCAGCUGAGGAGAUUCUCGCACCGCCACUGGGCCUGUUCUCCCUUCCGUUCCUUUCUCCAAGAUGUUUAGAAUGGCGUGAAGGCAUGUCCGAGGCAACAGAGGAUUGAGCAUCA"}, "B9": {"name": "chr1:66463027:66463028:+_ENSMUSG00000015222_ENSMUST00000114013|mus_hu|motif|central (ssRNA)", "RNA": "GGGAGUUCUACAGUCCGACGAUCUUUUCUUUCAGGAGUGGAAAUUCUGCCUCUCCCGGUUUUAAAAGGCUUUUCUUUUCGGUGUUUCUCAAGAGAUGAUCUCCGAGCUUCCUUUUCAGCUUUCUCCUCUUUAGGAAUAGUUUCCAACAGAGGAUUGAGCAUCA"}, "B10": {"name": "18138343_18138463_2469_3pUTR_ENSMUSG00000026740_ENSMUST00000166495|mouse|control|control (ssRNA)", "RNA": "GGGAGUUCUACAGUCCGACGAUCUUAGAUCCAUGUAUUCAUGUGCAUGUGUCUAUGUGGGCUCGGAUGUGUGUGCUGUACCACAAUAUGAAUGCAGAGGUCAGAGGACAGCUCCUGUGAACAUGUGCUUGCUGGAGAGUGAGUCAACAGAGGAUUGAGCAUCA"}, "B11": {"name": "chr17:88379672:88379673:+_ENSMUSG00000005370_ENSMUST00000005503|mus_mus|motif|central (ssRNA)", "RNA": "GGGAGUUCUACAGUCCGACGAUCUCCCUUUUGGGCUUCCUUUGACUUUGAACCUGUAUAUGGCUUUAACAUCCUUUUGCGGACCCAGCCCCUUGUUGGGCUGUCAUCAAAGAACUGUACAUGAACACGGACAGAUUUCCCUUUCAACAGAGGAUUGAGCAUCA"}, "B12": {"name": "chr2:48026839:48026840:+_ENSG00000116062_ENST00000540021|hu_hu|hu_hu_hu_mus_False|48_78 (ssRNA)", "RNA": "GGGAGUUCUACAGUCCGACGAUCAUAGUGAGCCACUAGCGUCCUAAAUCUGGAACAAUGGCGAUCAUCCGAAAACUGGCCGAUGAAAAACUUUCCCAGUGAAGUGUCCACAAAGCAAACACCAUACACACGAGUGUGACCAGACAACAGAGGAUUGAGCAUCA"}, "B13": {"name": "chr1:55207850:55207851:+_ENSMUSG00000025979_ENSMUST00000162364|mus_hu|FALSE|FALSE (ssRNA)", "RNA": "GGGAGUUCUACAGUCCGACGAUCCCGAUGAUGAAAAUAAGCAUGUGAAAAUAUUCUGUAAAUCCUACGGCAUACUGAUCCUAGUUUCGCUACAGAUGAUUCCUUUAUGCUAACCCUGCUGGGAAAAUAUUUAUUGCUAUUCAGCAACAGAGGAUUGAGCAUCA"}, "B14": {"name": "chr1:213302989:213302990:+_ENSG00000136643_ENST00000366960|hu_hu|motif|central (ssRNA)", "RNA": "GGGAGUUCUACAGUCCGACGAUCAGAAGCAACAGCCCCUAGUGCUGAAGAAUCCGAAGAAAGAUUGAGACCAAAAGUUCGGAUGGGAGAAUUUUGAUUGGAAGCCAUUCCAUCAUCUAACUCAGCAAGAGAAUCCACAUCAACCAACAGAGGAUUGAGCAUCA"}}, "note": "Over roughly 24,000 sequences, “enrichment r” has its median near 0.99; the highest 2% begin near 3.7. A selection follows.", "data": [{"target": "T1, UNK ZnF1-3 (human, UniProt Q9C0B0 31-174)", "T1 sequence": "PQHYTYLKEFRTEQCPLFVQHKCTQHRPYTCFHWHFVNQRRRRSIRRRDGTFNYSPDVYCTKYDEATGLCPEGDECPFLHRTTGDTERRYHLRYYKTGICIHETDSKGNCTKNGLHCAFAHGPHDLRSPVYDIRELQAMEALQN", "assay": "nsRBNS (natural sequence RNA bind-n-seq); RBNS binding buffer (assumed for nsRBNS): 25 mM Tris pH 7.5, 150 mM KCl, 3 mM MgCl2, 0.01% Triton X-100, 500 ug/ml BSA, 20 U/ml SUPERase-In, 4 C; UNK is unkempt and MSI1 is Musashi-1; names of the RNAs are library labels; protein concentration not given here; high values mean tight binding", "units": {"binding signal": "enrichment R"}, "values": [{"binder": "B1", "binding signal": 0.737}, {"binder": "B2", "binding signal": 0.523}, {"binder": "B3", "binding signal": 0.697}, {"binder": "B4", "binding signal": 1.07}, {"binder": "B5", "binding signal": 2.3}, {"binder": "B6", "binding signal": 0.862}, {"binder": "B7", "binding signal": 0.941}, {"binder": "B8", "binding signal": 1.11}, {"binder": "B9", "binding signal": 0.426}, {"binder": "B10", "binding signal": 1.27}, {"binder": "B11", "binding signal": 0.538}, {"binder": "B12", "binding signal": 1.26}, {"binder": "B13", "binding signal": 1.13}, {"binder": "B14", "binding signal": 2.3}]}]}
